From PubChem BioAssay (NCI)
Compounds without any hit were thinned out: in the full panel of roughly 83,000, 20% have a hit.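 The endpoint reported here, percent growth, reads 100 for growth as untreated, 0 for no net growth and -100 for all cells dead.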 Unmarked numbers belong to inactive results. Activity calls are given as the source filed them. Rule for the calls: active = growth percent below 10; inactive = the rest.

What was measured:
Assay in all cases: NCI-60 one-dose screen, 48 h (100 = growth as untreated, 0 = no growth, -100 = all killed)
Details in all cases: 10 µM unless noted
NCI-H23 lung = tested on: NCI-H23 lung
NCI-H226 lung = tested on: NCI-H226 lung
NCI-H322M lung = tested on: NCI-H322M lung
HOP-62 NSCLC = tested on: HOP-62 NSCLC
NCI-H460 lung = tested on: NCI-H460 lung
HOP-92 NSCLC = tested on: HOP-92 NSCLC
NCI-H522 lung = tested on: NCI-H522 lung
A549/ATCC NSCLC = tested on: A549/ATCC NSCLC
786-0 renal = tested on: 786-0 renal
COLO 205 colon = tested on: COLO 205 colon
DU-145 prostate = tested on: DU-145 prostate
K-562 leukemia = tested on: K-562 leukemia
MALME-3M melanoma = tested on: MALME-3M melanoma
MDA-MB-231 breast = tested on: MDA-MB-231 breast
RXF 393 renal = tested on: RXF 393 renal
SF-268 CNS = tested on: SF-268 CNS
SF-295 CNS = tested on: SF-295 CNS
SF-539 CNS = tested on: SF-539 CNS
UACC-257 melanoma = tested on: UACC-257 melanoma
M14 melanoma = tested on: M14 melanoma

SMILES | growth (NCI-H23 lung) | growth (NCI-H226 lung) | growth (NCI-H322M lung) | growth (HOP-62 NSCLC) | growth (NCI-H460 lung) | growth (HOP-92 NSCLC) | growth (NCI-H522 lung) | growth (A549/ATCC NSCLC) | growth (786-0 renal) | growth (COLO 205 colon) | growth (DU-145 prostate) | growth (K-562 leukemia) | growth (MALME-3M melanoma) | growth (MDA-MB-231 breast) | growth (RXF 393 renal) | growth (SF-268 CNS) | growth (SF-295 CNS) | growth (SF-539 CNS) | growth (UACC-257 melanoma) | growth (M14 melanoma)
O=c1c2cc(-c3ccccc3)sc2nc2sc(-c3ccccc3)nn12 | 98.9% | 104% | 104% | 102% | 100% | 84.3% | 95.7% | 91.6% | 93% | 109% | 103% | 93.8% | 94.1% | 110% | 93.2% | 100% | 98.8% | 107% | 90.9% | 
CC1Cc2c(Cl)ncnc2N(C)c2ccc(F)cc21 (stereo not drawn) | 103% | 94.5% | 99.5% | 93.2% | 108% | 65.8% | 89.3% | 70% | 79% | 92.5% | 110% | 99.5% | 91.3% | 98.9% | 104% | 93.8% | 91.2% | 97.5% | 70.3% | 91.5%
C1=C(N2CCCC2)CCC1 | 100% | 109% | 109% | 103% | 93.2% | 65.8% | 94.6% | 99% | 105% | 124% | 108% | 120% | 100% | 98.8% | 93.1% | 107% | 104% | 87.4% | 89.8% | 
COc1ccc(-c2nc(/C=C3\SC(=NCc4ccccc4)NC3=O)c3ccccn23)cc1 | -73.4% (active) | 5.75% (active) | 20.4% | -50.7% (active) | -54.6% (active) | -38.2% (active) | -36% (active) | -27.3% (active) | -96.3% (active) | -69.1% (active) | -88.6% (active) | 18.4% | -33.1% (active) | -13.9% (active) | -86.7% (active) | -37.4% (active) | 17.5% | -43.4% (active) | -17% (active) | 
CCOC(=O)c1cc(C(=O)c2cc(OC)c(OC)c(OC)c2)n2ccc(-c3ccncc3)cc12 | 94.8% | 95.9% | 106% | 90.1% | 97.4% | 65.8% | 68.7% | 80% | 90.2% | 103% | 103% | 98.7% | 87.5% | 70.2% | 95.3% | 96.4% | 113% | 93.9% | 80.8% | 
O=C(Nc1cccc([N+](=O)[O-])c1)c1cc2ccccc2cc1O | -0.282% (active) | 1.25% (active) | 14.8% | 0.534% (active) | 3.41% (active) | -9.02% (active) | -3.91% (active) | 11.1% | 8.07% (active) | -66.1% (active) | 10.6% | -9.38% (active) | -23.3% (active) | -43% (active) | 5.31% (active) | 18.3% | -9.62% (active) | 4.44% (active) | -10.1% (active) | 
Oc1c(Cl)cc(Cl)c2ccc(Cn3cc(-c4cc(F)cc(F)c4)nn3)nc12 | 92.3% | 95.1% | 111% | 98.9% | 104% | 29% | -38.7% (active) | 102% | 95.6% | 70.4% | 58.5% | 7.96% (active) | 37.2% | 97.9% | 25.6% | 97.2% | 100% | 65.8% | 60.4% | 
N#Cc1c(N)nnn1Cc1cc(=O)oc2c1ccc1ccccc12 | 93.2% | 83.9% | 102% | 101% | 101% | 87.8% | 78.1% | 91.1% | 102% | 112% | 105% | 93.6% | 103% | 86.7% | 104% | 98% | 109% | 113% | 97.7% | 
